Read-out in test [1]: Interleukin-8 (IL8), CXCL8 (gene 3576)
As to the kind of experiment: BSK_CASM3C_IL8: BioMAP Diversity Plus: CASM3C Assay for Interleukin-8 (IL8) Biomarker Activity (AID 2283042).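 Further: IL-8 protein level quantified by ELISA.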 The following applies: primary human coronary artery smooth muscle cells; actives raise or lower the signal.

Read-out in test [2]: Human Leukocyte Antigen - DR isotype (HLADR), HLA-DRA (gene 3122)
As to the kind of experiment: BSK_CASM3C_HLADR: BioMAP Diversity Plus: CASM3C Assay for Human Leukocyte Antigen - DR isotype (HLADR) Biomarker Activity (AID 2283043).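 Further: cell-surface HLA-DR protein level quantified by ELISA.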 The following applies: primary human coronary artery smooth muscle cells; actives raise or lower the signal.

Read-out in test [3]: Macrophage colony-stimulating factor (MCSF), CSF1 (gene 1435)
As to the kind of experiment: BSK_CASM3C_MCSF: BioMAP Diversity Plus: CASM3C Assay for Macrophage colony-stimulating factor (MCSF) Biomarker Activity (AID 2283044).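 Further: M-CSF protein amount quantified by ELISA after 24 h exposure.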 The following applies: primary human coronary artery smooth muscle cells; actives raise or lower the signal.

Read-out in test [4]: Low-density lipoprotein receptor (LDLR), LDLR (gene 3949)
As to the kind of experiment: BSK_CASM3C_LDLR: BioMAP Diversity Plus: CASM3C Assay for Low-density lipoprotein receptor (LDLR) Biomarker Activity (AID 2283045).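 Further: LDLR protein level on the cell surface quantified by ELISA.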 The following applies: primary human coronary artery smooth muscle cells; actives raise or lower the signal.

Read-out in test [5]: Monocyte Chemoattractant Protein-1 (MCP1), CCL2 (gene 6347)
As to the kind of experiment: BSK_CASM3C_MCP1: BioMAP Diversity Plus: CASM3C Assay for Monocyte Chemoattractant Protein-1 (MCP1) Biomarker Activity (AID 2283046).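 Further: MCP-1 level quantified by ELISA 24 h after dosing.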 Particulars: primary human coronary artery smooth muscle cells; actives raise or lower the signal.

Test [6] in a line: BSK_CASM3C_Proliferation: Cell Proliferation Assessment in the BioMAP Diversity Plus: CASM3C Assay (AID 2283047).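 Further: sulforhodamine B total protein stain as relative cell number at 560 nm; sub-confluent cells exposed 48 h before staining; fitted both ways against DMSO so gain or loss of cell number.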 The following applies: primary human coronary artery smooth muscle cells.
Read-out in test [7]: Monokine induced gamma interferon (MIG), CXCL9 (gene 4283)
As to the kind of experiment: BSK_CASM3C_MIG: BioMAP Diversity Plus: CASM3C Assay for Monokine induced gamma interferon (MIG) Biomarker Activity (AID 2283048).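 Further: MIG protein level measured by ELISA.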 Particulars: primary human coronary artery smooth muscle cells; actives raise or lower the signal.

Read-out in test [8]: serum amyloid A (SAA), SAA1 (gene 6288)
As to the kind of experiment: BSK_CASM3C_SAA: BioMAP Diversity Plus: CASM3C Assay for serum amyloid A (SAA) Biomarker Activity (AID 2283049).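 Further: SAA protein level quantified by ELISA.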 Particulars: primary human coronary artery smooth muscle cells; actives raise or lower the signal.

A short description of test [9]: BSK_CASM3C_SRB: Viability Assessment in the BioMAP Diversity Plus: CASM3C Assay (AID 2283050).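 Further: cells exposed to compound for 24 h.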 The following applies: primary human coronary artery smooth muscle cells.
Read-out in test [10]: Thrombomodulin, THBD (gene 7056)
As to the kind of experiment: BSK_CASM3C_Thrombomodulin: BioMAP Diversity Plus: CASM3C Assay for Thrombomodulin Biomarker Activity (AID 2283051).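 Further: thrombomodulin protein level measured by ELISA 24 h after dosing.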 The following applies: primary human coronary artery smooth muscle cells; actives raise or lower the signal.

Read-out in test [11]: Tissue Factor, F3 (gene 2152)
As to the kind of experiment: BSK_CASM3C_TissueFactor: BioMAP Diversity Plus: CASM3C Assay for Tissue Factor Biomarker Activity (AID 2283052).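 Further: cell surface tissue factor protein level read by ELISA.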 The following applies: primary human coronary artery smooth muscle cells; actives raise or lower the signal.

Read-out in test [12]: Interferon-gamma inducible Protein 10 (IP10), CXCL10 (gene 3627)
As to the kind of experiment: BSK_hDFCGF_IP10: BioMAP Diversity Plus: hDFCGF Assay for Interferon-gamma inducible Protein 10 (IP10) Biomarker Activity (AID 2283053). The following applies: primary human foreskin fibroblasts; actives raise or lower the signal. In short, it runs like this: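 Primary human foreskin fibroblasts exposed to chemicals for 24 h. IP-10 measured by ELISA; changes fitted bidirectionally against DMSO baseline.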

Read-out in test [13]: Urokinase-type plasminogen activator receptor (uPAR), PLAUR (gene 5329)
As to the kind of experiment: BSK_CASM3C_uPAR: BioMAP Diversity Plus: CASM3C Assay for Urokinase-type plasminogen activator receptor (uPAR) Biomarker Activity (AID 2283054).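 Further: cell-surface uPAR protein level quantified by ELISA.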 The following applies: primary human coronary artery smooth muscle cells; actives raise or lower the signal.

Read-out in test [14]: Vascular cell adhesion molecule 1 (VCAM1), VCAM1 (gene 7412)
As to the kind of experiment: BSK_CASM3C_VCAM1: BioMAP Diversity Plus: CASM3C Assay for Vascular cell adhesion molecule 1 (VCAM1) Biomarker Activity (AID 2283055).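 Further: VCAM-1 protein level quantified by ELISA on the cells.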 Particulars: primary human coronary artery smooth muscle cells; actives raise or lower the signal.

Read-out in test [15]: Collagen III, COL3A1 (gene 1281)
As to the kind of experiment: BSK_hDFCGF_CollagenIII: BioMAP Diversity Plus: hDFCGF Assay for Collagen III Biomarker Activity (AID 2283056). The following applies: primary human foreskin fibroblasts; actives raise or lower the signal. In short, it runs like this: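 Response relative to DMSO, fitted in both directions, reflects ELISA-measured collagen III in human primary skin fibroblasts 24 h after compound addition.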

Read-out in test [16]: Epidermal growth factor receptor (EGFR), EGFR (gene 1956)
As to the kind of experiment: BSK_hDFCGF_EGFR: BioMAP Diversity Plus: hDFCGF Assay for Epidermal growth factor receptor (EGFR) Biomarker Activity (AID 2283057). Particulars: primary human foreskin fibroblasts; actives raise or lower the signal. In short, it runs like this: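 Primary human foreskin fibroblasts (hDFCGF system), sampled 24 h after dosing; EGFR quantified by ELISA. Bidirectional fit relative to DMSO baseline; SRB total-protein staining in parallel cultures for cytotoxicity.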

Read-out in test [17]: Interleukin-8 (IL8), CXCL8 (gene 3576)
As to the kind of experiment: BSK_hDFCGF_IL8: BioMAP Diversity Plus: hDFCGF Assay for Interleukin-8 (IL8) Biomarker Activity (AID 2283058). The following applies: primary human foreskin fibroblasts; actives raise or lower the signal. In short, it runs like this: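 Fibroblast monolayers (human foreskin, hDFCGF) received test chemical for 24 h before ELISA detection of IL-8; either increases or decreases relative to DMSO count as activity.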

Test [18] is described as follows: BSK_hDFCGF_Proliferation: Cell Proliferation Assessment in the BioMAP Diversity Plus: hDFCGF Assay (AID 2283059).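 Further: curves fitted for both rise and fall of signal versus DMSO baseline.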 Particulars: primary human foreskin fibroblasts. In short, it runs like this:
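This proliferation readout used SRB total-protein staining of human foreskin fibroblasts […], normalized to DMSO with bidirectional curve fitting.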

Read-out in test [19]: Macrophage colony-stimulating factor (MCSF), CSF1 (gene 1435)
As to the kind of experiment: BSK_hDFCGF_MCSF: BioMAP Diversity Plus: hDFCGF Assay for Macrophage colony-stimulating factor (MCSF) Biomarker Activity (AID 2283060). The following applies: primary human foreskin fibroblasts; actives raise or lower the signal. In short, it runs like this:
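fibroblasts (human foreskin, primary), 24 h post-dose; M-CSF by ELISA; bidirectional fit, DMSO = baseline.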

A short description of test [20]: BSK_hDFCGF_SRB: Viability Assessment in the BioMAP Diversity Plus: hDFCGF Assay (AID 2283061).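 Further: cells exposed to compound for 24 h before the read.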 The following applies: primary human foreskin fibroblasts. In short, it runs like this:
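SRB-based viability read on primary human skin fibroblasts at 24 h: TCA fixation, 0.1% dye, 560 nm. Gain or loss of signal is fitted against the DMSO negative control.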

Active and inactive are the calls of the source. How the source made its calls: active means hit-call score of the fitted dose curve at least 0.9, where 1 is the maximum; inactive means score below 0.9.

For `S=c1[nH]c2ccccc2s1`, the result in [1], in test [2], in [4], in test [5], in [6] and in [7] was inactive. Moreover, the outcome in test [8], in test [9], in test [11], in test [12], in [13] and in test [14] was inactive. Moreover, the result in test [16], in test [17], in [18], in test [19] and in [20] was inactive. The AC50 in test [3] was 9.81 µM (active); in test [10], 8.08 µM (active); in [15], 6.58 µM (active).

`O=C(NS(=O)(=O)/C=C/c1cccs1)c1ccc(F)cc1Br`: the outcome in test [1], in test [2], in [3], in [4], in [5] and in [7] was inactive. Also, the result in [8], in test [9], in test [10], in [13], in test [14] and in test [15] was inactive. Also, the result in test [16], in test [17], in [19] and in test [20] was inactive. Further, the AC50 in test [6] is 5.22 µM (active); in test [11], 0.061 µM (active); in test [12] it was 30.9 µM (active); in test [18] it was 6.17 µM (active).

Take `CC1=C(C)S(=O)(=O)CCS1(=O)=O`: the outcome in [1], in test [2], in test [3], in [4], in test [5] and in test [6] was inactive. The outcome in test [7], in test [8], in test [9], in test [10], in test [11] and in test [12] was inactive. Also, the outcome in test [13], in [14], in test [15], in test [16], in test [17] and in test [18] was inactive. Moreover, the outcome in test [19] and in test [20] was inactive.

Consider `CC(=O)[C@@]1(O)CC[C@H]2[C@@H]3CCC4=CC(=O)CC[C@]4(C)[C@H]3CC[C@@]21C`, for which the result in [1], in test [2], in [3], in test [4], in test [5] and in test [6] was inactive. The outcome in [7], in test [8], in [9], in test [10], in [11] and in test [12] was inactive. Besides, the outcome in [13], in [14], in [15], in [16], in test [17] and in [18] was inactive. The result in [19] and in test [20] was inactive.

In the case of `CC(=O)O[C@]1(C(C)=O)CC[C@H]2[C@@H]3C=C(Cl)C4=CC(=O)[C@@H]5C[C@@H]5[C@]4(C)[C@H]3CC[C@@]21C`, the result in test [1], in test [2], in test [3], in test [4], in [5] and in [6] was inactive. The result in test [7], in test [9], in test [10], in test [11], in test [12] and in test [13] was inactive. The result in test [14], in test [16], in test [17] and in test [20] was inactive. Besides, the half-maximal activity concentration (AC50) is 27 µM (active) in [15] and 17 µM (active) in test [18].

Consider `O=C1NC(=O)C(c2ccccc2)(c2ccccc2)N1`, for which the result in [1], in test [2], in test [3], in test [4], in [5] and in test [6] was inactive. The result in test [7], in [8], in test [9], in test [10], in test [11] and in [12] was inactive. In addition, the outcome in test [14], in [15], in test [16], in [17], in test [18] and in test [19] was inactive. Further, the result in test [20] was inactive.

Turning to `CC(=O)S[C@H](C(=O)N[C@H]1Cc2ccccc2[C@H]2CCC[C@@H](C(=O)O)N2C1=O)C(C)C`, the outcome in [1], in test [3], in [4], in test [5], in test [6] and in test [7] was inactive. Further, the result in test [8], in test [9], in [10], in [11], in test [12] and in [13] was inactive. Besides, the result in test [14], in test [15], in test [16], in test [17], in test [18] and in test [19] was inactive. In test [20], the outcome was inactive. Moreover, the concentration at half-maximal activity (AC50) in test [2] was 3.97 µM (active).

Regarding `CC(=O)CC(c1ccccc1)c1c(O)c2ccccc2oc1=O` (configuration not stated), the outcome in [1], in test [2], in [3], in test [4], in [5] and in test [6] was inactive. Also, the result in [7], in test [8], in [9], in [10], in test [11] and in [12] was inactive. For the same compound, the result in test [13], in test [14], in test [15], in [16], in test [17] and in [18] was inactive. Moreover, the outcome in [19] and in test [20] was inactive.

The AC50 is the midpoint of the concentration-response curve, whichever way the signal moves.

Source of the values: PubChem BioAssay (EPA / NIEHS).
